Records with an inconclusive call do not appear. Where a call stands in place of a potency, no number is given. The source made the active and inactive calls. Calls come from the whole dose curve; as a rule, active = well fitted inhibition curve with a large enough effect in the repeat runs; inconclusive = weak or mixed curves; inactive = no such curve, though single readings can be large or run the other way.
The molecules below were run against Cytochrome P450 2D6 (Homo sapiens) (UniProt P10635) (assay: Cytochrome P450 Family 2 Subfamily D Member 6 (CYP2D6) small molecule antagonists: luciferase reporter qHTS assay (AID 1671196; note: nearly all actives have a fitted effect of over 50% in size)). Details: P450-Glo CYP2D6 enzyme assay, luciferin luminescence, 1 h; series mostly up to 115 µM.
Text: U.S. Tox21 Program National Center for Advancing Translational Sciences [NCATS] U.S. Environmental Protection Agency [EPA] National Institutes of Environmental Health Sciences [NIEHS] National Toxicology Program [NTP] U.S. Food and Drug Administration [FDA] Tox21 Assay Overview: Cytochrome P450 (CYP) enzymes are membrane-bound hemeproteins that play a key role in metabolism of drugs and xenobiotics. Evaluation of the effect of chemicals on CYP isozymes is useful to minimize the adverse drug reactions and toxicities in drug development process. Tox21 chemicals were tested for their effect on CYP enzyme activities by using P450-Glo (TM) screening systems (Promega Corporation, Madison, WI). These systems provide a luminescent method containing proluciferin substrates and are converted to luciferin products by CYP isozymes. The luciferin products formed are detected with a luciferin detection reagent, and the amount of light produced is proportional to CYP activity. P450-Glo (TM) CYP2D6 screening system (Catalog. No. V9890) was used to detect the compounds that interfere in CYP2D6 activity.
Tox21 Assay Protocol Summary: Two ul of enzyme-substrate mix was dispensed into medium binding white/solid 1536-well plates (Greiner Bio-One North America Inc., Monroe, NC) using a BioRaptr Flying Reagent Dispenser (FRD, Beckman Coulter, Brea, CA). […] The assay plates were incubated at room temperature for 10 min. Then 2 ul of NADPH regeneration solution was added to each well of the assay plates using an FRD and incubated at room temperature for 1 h. The reaction was stopped by adding 4 ul of detection reagent using an FRD and after 20 min incubation at room temperature the luminescence signal was measured using a ViewLux plate reader (Perkin Elmer, Shelton, CT). Data were expressed as relative luminescence units.
Potency is the fitted concentration of half-maximal effect.

Sequence of Cytochrome P450 2D6 (Homo sapiens) (P10635 whole entry, looked up): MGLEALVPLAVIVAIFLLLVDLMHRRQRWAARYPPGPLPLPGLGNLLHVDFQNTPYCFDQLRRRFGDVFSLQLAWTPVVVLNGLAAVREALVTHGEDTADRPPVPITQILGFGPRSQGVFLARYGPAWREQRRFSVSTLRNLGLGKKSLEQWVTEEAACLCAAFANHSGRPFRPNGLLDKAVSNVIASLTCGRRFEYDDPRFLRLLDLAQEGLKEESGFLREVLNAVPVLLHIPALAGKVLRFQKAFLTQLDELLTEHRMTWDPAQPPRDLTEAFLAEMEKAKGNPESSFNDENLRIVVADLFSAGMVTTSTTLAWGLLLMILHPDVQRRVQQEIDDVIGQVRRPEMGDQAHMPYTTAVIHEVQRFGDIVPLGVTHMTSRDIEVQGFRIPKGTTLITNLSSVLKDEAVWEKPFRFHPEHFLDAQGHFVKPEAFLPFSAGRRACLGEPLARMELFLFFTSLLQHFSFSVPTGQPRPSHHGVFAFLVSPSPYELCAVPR

| SMILES | Potency | activity change, negative = inhibition |
| --- | --- | --- |
| CC1(C)S[C@@H]2[C@H](N=CN3CCCCCC3)C(=O)N2[C@H]1C(=O)O | inactive | – |
| CCOC(=O)c1ccc(OC(=O)CCCCCN=C(N)N)cc1 | 0.309 µM (active) | – |
| CC/C=C\CC1=C(C)CCC1=O | inactive | – |
| CCCC/C=C\CCCCCCCCCC=O | inactive | – |
| O=C1O[C@@H]2[C@@H](O)[C@H](O)O[C@@H]2[C@H]1O | inactive | – |
| CCOC(=O)[C@H](CCc1ccccc1)N[C@@H](C)C(=O)N1C(=O)N(C)C[C@H]1C(=O)O | inactive | – |
| CC[C@H](C)C(=O)O[C@H]1C[C@H](O)C=C2C=C[C@H](C)[C@H](CC[C@@H](O)C[C@@H](O)CC(=O)O)[C@H]21 | inactive | – |
| CCOCCOC(=O)/C=C/c1ccc(OC)cc1 | inactive | – |
| CC(C)(C)c1n[nH]c(=S)n(N)c1=O | inactive | – |
| CC(=O)/C=C/C1C(C)=CCC(C)C1(C)C (stereo not given) | inactive | – |
| CCCOC(OCCC)OCCC | inactive | – |
| CC(=O)CCCCn1c(=O)c2c(ncn2C)n(C)c1=O | inactive | – |
| CCOc1cc(NC(C)=O)ccc1C(=O)OC | inactive | – |
| CNS(=O)(=O)CCc1ccc2[nH]cc(C3CCN(C)CC3)c2c1 | 34.7 µM (active) | – |
| COc1ccc(C2CNC(=O)C2)cc1OC1CCCC1 (stereo not given) | inactive | – |
| COc1ccc2nc(SCc3ncc(C)c(OC)c3C)[nH]c2c1 | 27.5 µM (active) | – |
| CC(=O)N[C@@H](CCC(=O)O)C(=O)O | inactive | – |
| Nc1ccc2cc(S(=O)(=O)O)cc(O)c2c1 | 44.5 µM (active) | – |
| Cc1[nH]cnc1-c1ccc(Cl)cc1 | 13.8 µM (active) | – |
| Cc1ccccc1C(=O)Nc1ccc(C(=O)N2CCCC(N(C)C)c3ccccc32)cc1 (stereo not given) | inactive | – |

| SMILES | Potency | activity change, negative = inhibition |
| --- | --- | --- |
| CN1CCN(CC(=O)N2c3ccccc3C(=O)Nc3cccnc32)CC1 | – | -4.49% [at 10.5 µM] (inactive) |
| Cc1cccc(C)c1NC(=O)c1ccccc1C(=O)O | inactive | – |
| Cc1c(I)c(=O)n(-c2ccccc2)n1C | inactive | – |
| CC(=O)Nc1cccc(C)c1 | inactive | – |
| Cc1cc2cc3c(C)cc(=O)oc3c(C)c2o1 | inactive | – |
| C[Si](C)=O | – | -1.51% [at 10.5 µM] (inactive) |
| NS(=O)(=O)c1cc2c(cc1Cl)CN(C1CCCCC1)C2=O | inactive | – |
| O=C(O)CCSSCCC(=O)O | inactive | – |
| COc1cc2c(cc1OC)[C@@H]1CC(=O)[C@@H](CC(C)C)CN1CC2 | 12.3 µM (active) | – |
| COCCc1ccc(OCC2CO2)cc1 (stereo not given) | inactive | – |
| O=C(OCc1ccccc1)C(=O)OCc1ccccc1 | inactive | – |
| Cc1ccc2ccc(Cl)cc2n1 | inactive | – |
| CCCOC(=O)C(C)O (stereo not given) | inactive | – |
| CCOc1cc([N+](=O)[O-])c(OCC)cc1N1CCOCC1 | inactive | – |
| CC1=CCC(C(C)C)=CC1 | inactive | – |
| NS(=O)(=O)c1ccc(NC(=O)CCC(=O)O)cc1 | inactive | – |
| CC(C)C(=O)OCCc1ccccc1 | inactive | – |
| CC(C)CCCC(C)(C)O | inactive | – |
| CCCCCCOC(=O)CC | inactive | – |
| COc1cc(N)ccc1C | 12.5 µM (active) | – |

— PubChem BioAssay (Tox21)
